Compound activity as filed in PubChem BioAssay.
Shiga toxin inh: blocks Shiga toxin action in Vero cells. 290,000 compounds, 9.2% hits. inhibition, % at 38.7 µM. Vero cells, Shiga toxin protein synthesis inhibition reporter; in the data active = inhibition mostly above about 28%, no sharp cut-off; inactive = mostly below about 43%; note: 0% is about no effect
Pf growth 96h: P. falciparum growth inhibition at 96 hours. 320,000 compounds, 6.9% hits. Potency, µM (titrated, usually from 28.7 µM), inactives show at the top dose activity change, negative = inhibition, usual class: inhibitors. P. falciparum luciferase reporter growth, 96 h; note: potency is the fitted concentration of half-maximal effect; % is set by controls: 0 for no effect and ±100 for the full control effect
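Luminescence readout: decreased luciferase signal marks inhibited growth of reporter-expressing P. falciparum in infected red cells (2% hematocrit, 0.05% parasitemia final), exposed to compound two generations (96 h, 37 C, 5% CO2).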
AMA1 RON2 block: AMA1-RON2 (P. falciparum) interaction inhibition; AlphaScreen AMA1-biotinylated RON2 peptide binding; Potency, µM (doses to about 58.2 µM), without a hit: at the top dose activity change, negative = inhibition, actives largely listed as inhibitors; 360,000 compounds, 0.2% hits;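 note: potency is the fitted concentration of half-maximal effect; 0% = vehicle wells and -100% = peptide control; nearly all actives have a fitted effect of over 45% in size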
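AMA1 (3D7) with his tag at 25 nM final met compounds first, then biotinylated RON2 peptide at 25 nM; detection used donor plus acceptor beads, 10 µg/mL apiece, read by AlphaScreen after 30 min at room temperature.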
HCV inh: HCV inhibition; Huh7.5.1 HCVcc-Cre infection, luciferase reporter, 44 h; Potency, µM (series often up to 41.8 µM), for the others: top-dose activity change, negative = inhibition, actives largely listed as inhibitors; 340,000 compounds, 3.4% hits; AID 651820; note: potency is the fitted concentration of half-maximal effect; % is set by controls: 0 for no effect and ±100 for the full control effect
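1,000 cells/well; 4 h culture; + compound; + HCVcc-Cre (~0.5 moi); 44 h; luciferase substrate, RT 15 min; read 15 sec.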
Pf growth 48h: inhibits P. falciparum growth in the first generation, 48 h. P. falciparum luciferase growth in erythrocytes, 48 h. Potency, µM (highest dose often 28.7 µM), for the others: top-dose activity change, negative = inhibition, most hits filed as inhibitors. 310,000 compounds, 5.9% hits. AID 504832; note: potency is the fitted concentration of half-maximal effect; % is set by controls: 0 for no effect and ±100 for the full control effect
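Cell-based growth assay: transgenic P. falciparum expressing firefly luciferase, cultured in red cells within RPMI 1640 containing 0.5% w/v Albumax, 24 mM bicarbonate and gentamycin. A drop in luciferase activity indicates inhibition.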
CHX counter: affects cycloheximide protein synthesis inhibition readout, counter-screen. cell reporter, cycloheximide protein synthesis inhibition counterscreen. max response, %. 300,000 compounds, 12% hits. AID 2314; in the data active = max response mostly above about 13%, no sharp cut-off; inactive = mostly below about 14%; note: read at 38.3 µM for the half of the compounds with a filed dose; 0% is about no effect
Active calls of the source: *; ! = not active in a repeat; [ ] = another dose, or the depositor's remark. In the library only some 21% were active in any assay of this set; here they are far more common. Unless noted, calls come from the whole dose curve; as a rule, active = well fitted curve in the direction sought with a large enough effect; inconclusive = small, poorly fitted or top-dose-only effect, or another doubt; inactive = no such curve, though single readings can be large; an effect the other way counts as inactive or inconclusive.

Screening CCN(CC(=O)Nc1cc(Cl)ccc1C)C(=O)c1ccc2c(c1)NC(=O)C(C)S2 (configuration not stated) returned Pf growth 96h -10.3%, AMA1 RON2 block 5.9%, HCV inh inconclusive and Pf growth 48h inconclusive.
`O=[N+]([O-])c1cccc(/C=N/NC2=NCCCCC2)c1` gave Shiga toxin inh 62.0*, Pf growth 96h inconclusive, AMA1 RON2 block 0.0%, HCV inh 5.4%, Pf growth 48h inconclusive and CHX counter 35.7*.
`CN(C)/C=C1\N=C(c2ccc3c(c2)OCO3)OC1=O` gave Shiga toxin inh 63.9*, Pf growth 96h inconclusive, AMA1 RON2 block -11.7%, HCV inh 4.9%, Pf growth 48h 117.1% and CHX counter 27.5*.
Screening COc1ccc(N2C(=O)CSC2c2cccs2)cc1 (configuration not stated) returned Shiga toxin inh -3.3, Pf growth 96h -16.3%, AMA1 RON2 block 6.1%, HCV inh 33.9%, Pf growth 48h -4.4% and CHX counter -2.6.
CN(C)C(=O)Oc1ccc(Br)cc1C(=O)Nc1ccc(F)c(Cl)c1 was read as Shiga toxin inh 10.5, Pf growth 96h inconclusive, AMA1 RON2 block -7.6%, HCV inh inconclusive, Pf growth 48h 1.17µM* and CHX counter 9.6.
`Cc1n[nH]c(C)c1S(=O)(=O)N(C)Cc1ccco1` gave Pf growth 96h -26.9%, AMA1 RON2 block -4.8%, HCV inh 3.7% and Pf growth 48h -13.3%.
For Cc1cccc(C=Nc2ccc3c(c2)oc2ccccc23)c1O the results were Shiga toxin inh 97.9*, Pf growth 96h -29.9%, AMA1 RON2 block -22.8%, HCV inh 10.5%, Pf growth 48h 50.8% and CHX counter 62.5*.
Screening O=C(NC1CC1)c1ccc(N2CCCCC2)c([N+](=O)[O-])c1 returned Shiga toxin inh 78.8*, Pf growth 96h 2.62µM*, AMA1 RON2 block 0.0%, HCV inh 12.2%, Pf growth 48h 8.28µM* and CHX counter 16.5*.
`Cc1cc(/C=C(\C#N)C(=O)OCC(=O)Nc2ccc(OC(F)F)cc2)c(C)n1CC(C)C` gave Shiga toxin inh 32.3, Pf growth 96h 29.1%, AMA1 RON2 block -11.8%, HCV inh 7.2%, Pf growth 48h 0.5% and CHX counter 26.2*.
CCN1CCN(C(=O)Cn2cnc3sc(C)c(S(=O)(=O)N4CCN(c5ncccn5)CC4)c3c2=O)CC1 was read as Shiga toxin inh -5.4, Pf growth 96h -24.3%, AMA1 RON2 block -8.4%, HCV inh 15.4%, Pf growth 48h 3.0% and CHX counter 1.7.
`O=c1c2ccccc2ncn1-c1ccc(Cl)cc1` gave Shiga toxin inh 41.7*!, Pf growth 96h 123.2%, AMA1 RON2 block -12.0%, HCV inh 4.0%, Pf growth 48h 108.2% and CHX counter 28.5*.
`CC(=O)Nc1ccc(NC(=O)c2c(-c3ccccc3)noc2C)cn1` gave Shiga toxin inh -4.8, Pf growth 96h 2.7%, AMA1 RON2 block 0.0%, HCV inh 12.0%, Pf growth 48h 1.5% and CHX counter -1.7.
For CN(C)c1ccc(CNc2nc(-c3ccccc3)nn2S(C)(=O)=O)cc1 the results were Shiga toxin inh 26.4, Pf growth 96h -1.9%, AMA1 RON2 block inconclusive, HCV inh -13.8%, Pf growth 48h 32.0% and CHX counter 8.4.
Screening CC(C)NC(=O)COc1coc(CN2CCN(c3ccccc3)CC2)cc1=O returned Shiga toxin inh -12.2, Pf growth 96h inconclusive, AMA1 RON2 block -0.5%, HCV inh -9.4%, Pf growth 48h 9.0% and CHX counter -3.3.
CCC(C)(C)NC(=O)CN(Cc1ccco1)C(=O)CCC(=O)Nc1nccs1 was read as Shiga toxin inh -9.9, Pf growth 96h 1.3%, AMA1 RON2 block 2.9%, HCV inh 12.9%, Pf growth 48h 9.4% and CHX counter 2.7.
Screening CC1(O)C(c2ccccc2)=Nc2ccccc21 (configuration not stated) returned AMA1 RON2 block -4.6%.
`COc1cccc(N2CCN(C(=O)c3ccc4nc(N5CCCCC5)sc4c3)CC2)c1` gave Shiga toxin inh 108.7*, Pf growth 96h inconclusive, AMA1 RON2 block -22.0%, HCV inh -11.2% and CHX counter 76.8*.
Screening c1ccc(CN2CCN(c3nc(-c4ccccn4)nc4ccccc34)CC2)cc1 returned Shiga toxin inh -9.2, Pf growth 96h -99.0%, AMA1 RON2 block -15.1%, HCV inh 8.5%, Pf growth 48h 1.65µM* and CHX counter 9.6.
`COc1ccc(OCCCc2c(C)n[nH]c2C)cc1` gave Shiga toxin inh 8.3, Pf growth 96h 9.28µM*, AMA1 RON2 block -2.9%, HCV inh -20.6% and CHX counter 4.9.
Screening Cc1c(Cl)cccc1-c1ccc(CNCc2ccccn2)o1 returned Pf growth 96h -10.0%, AMA1 RON2 block -29.1%, HCV inh -10.1%, Pf growth 48h 3.3% and CHX counter 11.2.
For O=C(O)c1cccc(NC(=O)c2ccc(COc3ccc(Cl)cc3)cc2)c1 the results were Shiga toxin inh 13.0, Pf growth 96h 12.2%, AMA1 RON2 block -8.5%, HCV inh 7.1%, Pf growth 48h 80.5% and CHX counter -0.3.
For CCCCN1C(=O)C(CC(=O)NCC2CCCCC2)CC(C(=O)N2CCOCC2)=C1C (configuration not stated) the results were AMA1 RON2 block 13.3%.
Screening NC(=O)CSc1nc2ccccc2c(=O)n1Cc1ccccc1 returned Shiga toxin inh -7.9, Pf growth 96h 99.2%, AMA1 RON2 block -0.8%, HCV inh 2.4%, Pf growth 48h 7.3% and CHX counter 1.3.
`CCOc1cc(C2NC(=O)NC(c3ccccc3)=C2C(=O)c2ccccc2)c(Br)cc1OCC(=O)O` (configuration not stated) gave Shiga toxin inh -13.4, Pf growth 96h inconclusive, AMA1 RON2 block 1.3%, HCV inh -3.0%, Pf growth 48h -17.2% and CHX counter -0.8.
Cc1cccnc1-n1c(CCN2C(=O)c3ccccc3C2=O)nc2ccccc2c1=O was read as Shiga toxin inh 22.6, Pf growth 96h 3.29µM*, AMA1 RON2 block 18.0%, HCV inh 25.4%, Pf growth 48h inconclusive and CHX counter 4.5.
`CN(c1ccccc1)S(=O)(=O)c1cccc(NC(=O)C2CC(=O)N(Cc3ccccc3)C2)c1` (configuration not stated) gave Shiga toxin inh -4.3, Pf growth 96h inconclusive, AMA1 RON2 block -4.0%, HCV inh 12.6µM*, Pf growth 48h inconclusive and CHX counter -3.2.
COc1cc2c(cc1NC(=O)CSc1ccccc1)oc1ccccc12 was read as Shiga toxin inh 19.1, Pf growth 96h 35.1%, AMA1 RON2 block -3.9%, HCV inh inconclusive, Pf growth 48h 36.3% and CHX counter 29.0*.
O=C(NC1CCCC1)c1cccc(Oc2ccccc2)c1 was read as Shiga toxin inh 78.1*, Pf growth 96h inconclusive, AMA1 RON2 block inconclusive, HCV inh -26.9%, Pf growth 48h 11.2% and CHX counter 22.8*.
